According to PMC4552634, “A New Set of Chemical Starting Points with Plasmodium falciparum Transmission-Blocking Potential for Antimalarial Drug Discovery” (PLoS ONE, 2015):
Hit rate of the full screen: of about 13,000 compounds, about 3,200 (25%) showed an effect of 50% or more. The list shows a part of the results.

Test system: P. falciparum stage V gametocytes
Set-up: BacTiter-Glo ATP luminescence viability of purified stage V gametocytes in 384-well plates, per cent inhibition versus DMSO
Settings: 48 h, 5 µM; inhibitor

Row | SMILES | % Inhibition
1 | NC1CCN(c2nc(NCCCc3ccc(O)cc3)nc(NCc3cccc4ccccc34)n2)CC1 [TCMDC-133393] | 0.2406%
2 | Cc1cc2nc(-c3ccc(C(=O)NCCCc4ccccc4)cc3)[nH]c2cc1C [TCMDC-140429] | -39.85%
3 | Fc1ccc2nc(-c3cccc(-c4cccc(CN5CCN(c6ccncc6)CC5)c4)c3)[nH]c2c1 [TCMDC-132922] | 104.6%
4 | COc1ccc2nccc(N3CCCN(CCNS(=O)(=O)c4ccc5c(c4)NC(=O)CS5)CC3)c2n1 [TCMDC-134651] | 20.86%
5 | CCOc1ccc(-c2nonc2NC(=O)c2ccc(Cl)cc2)cc1OCC [TCMDC-125210] | 29.52%
6 | CCOc1ccc2nc(C)cc(NN=Cc3cccc([N+](=O)[O-])c3)c2c1 [TCMDC-142049] | 64.63%
7 | CCC(CC)CN1C(=O)C(C)(c2ccccc2)N=C1N (stereo not drawn) [TCMDC-137051] | 1.821%
8 | N#Cc1ccc(-c2nc3c(N4CCCC4)cccc3n2CCNCc2ccccc2)cc1 [TCMDC-133433] | 30.7%
9 | Cc1[nH]c(C)c(-c2cccc(-c3ccc(OC(F)(F)F)cc3)c2)c(=O)c1Br [TCMDC-135303] | 76.13%
10 | COc1cc(OCCCN(C)Cc2ccc(OC)c(OC)c2)ccc1NC(=O)c1cccc2c(=O)c3cccc(F)c3[nH]c12 [TCMDC-131853] | 16.5%
11 | N=C(N)NN=CC(=O)Nc1cc([N+](=O)[O-])cc([N+](=O)[O-])c1 [TCMDC-137446] | 15.96%
12 | CCCCNC(=O)[C@H](CC1CCCCC1)NC(=O)c1ccc(O)c(-c2cccc(C(F)(F)F)c2)c1 [TCMDC-140812] | 31.87%
13 | CCCCCc1cnc2nc(N)nc(N)c2c1C [TCMDC-137717] | 7.113%
14 | O=C(NCC1CCC(C(=O)O)CC1)c1ccc(/C=C/C(=O)N2CCc3ccccc3C2c2ccc3c(c2)OCO3)cc1 (stereo not drawn) [TCMDC-138267] | -9.047%
15 | CC(c1cccc(S(=O)(=O)NCc2cccc(C(F)(F)F)c2)c1)N1CCC(N2CCCCC2)CC1 (stereo not drawn) [TCMDC-133565] | 5.245%
16 | COc1cc(NCCCNC(=O)c2ccc(Cl)c(Cl)c2)nc2ccccc12 [TCMDC-140373] | -10.34%
17 | O=C(/C=C/c1ccc(Cl)c(Cl)c1)NC1CCC(CN2CCC(c3c[nH]c4ccccc34)C(O)C2)CC1 (stereo not shown) [TCMDC-139645] | -15.82%
18 | CCCCCCCc1cc(O)c2c3c(c(=O)oc2c1)CN(C)CC3 [TCMDC-124145] | 8.32%
19 | O=[N+]([O-])c1ccc(-n2nc(Cc3ccccc3)n(Cc3cccc(F)c3)c2=S)c(C(F)(F)F)c1 [TCMDC-135486] | 73.39%
20 | CC(=O)Nc1ccc(Nc2cc(C)nc(Nc3ccc(NC(C)=O)cc3)n2)cc1 [TCMDC-125764] | 22.75%
21 | N#CCCN1CCN(Cc2cccc(-c3ccc(-c4nc5ccc(C(F)(F)F)cc5[nH]4)cc3)c2)CC1 [TCMDC-133844] | -10.1%
22 | Cc1c(CN2CCCCC2)cccc1OCCCNc1nc(NCCc2ccc(O)cc2)nc(N2CCNCC2)n1 [TCMDC-134046] | 87.79%
23 | COc1ccccc1C1CCN(C2CCC(NC(=O)/C=C/c3ccc(F)c(F)c3)CC2)CC1 (stereo not shown) [TCMDC-133493] | -77.67%
24 | N#CCSc1nnc(-c2ccccc2)c2ccccc12 [TCMDC-123867] | 67.4%

Row | SMILES | % Inhibition
25 | CC(=O)Nc1cccc(CNCc2ccc(-c3cnc(N4CCCC(c5ccccc5)C4)nc3)cc2)c1 (stereo not shown) [TCMDC-133723] | -4.34%
26 | CC(C)(C)OC(=O)NCCc1cccc(-c2c[nH]c3ncc(-c4cccc(NS(C)(=O)=O)c4)cc23)c1 [TCMDC-136294] | 27.56%
27 | Cc1cccc2[nH]c(-c3cccc(-c4ccc(NC(=O)c5cccc(C(N)=O)c5)cc4)c3)nc12 [TCMDC-132201] | 3.68%
28 | CN(C)CCCn1cncc1-c1ccc2ncnc(Nc3ccc4c(cnn4Cc4ccccc4)c3)c2c1 [TCMDC-138087] | -19.79%
29 | CC(C)c1sc(N2CCN(C)CC2)nc1C(=O)NCCc1ccc(Cl)c(Cl)c1 [TCMDC-134295] | 11.7%
30 | CCCCCCN1CCCN(Cc2ccc(C(=O)Nc3ccc(CCC)cc3)cc2)CC1 [TCMDC-136424] | 9.552%
31 | CN1CCC(N2CCN(Cc3ccc(-c4cccc(-c5nc6ccc(F)cc6[nH]5)c4)cc3)CC2)CC1 [TCMDC-133843] | 52.56%
32 | Cn1nccc1C(=O)NCCNCc1ccc(-c2cccc(-c3nc4cc(C(F)(F)F)ccc4[nH]3)c2)cc1.O=C(O)C(F)(F)F [TCMDC-133006] | -36.49%
33 | Cc1cc(F)ccc1-c1nc(NCCCN2CCCC2=O)nc2c1ccc(=O)n2-c1c(F)cccc1F [TCMDC-141433] | -74.9%
34 | COc1ccc(-c2ccc(NC(=O)c3cccc(C#N)c3)cc2)cc1CN1CCC(O)CC1 [TCMDC-132534] | -38.76%
35 | Cc1cc(NCC2CCN(CC3CCCCC3)C2)nc(Nc2ccc(Br)cc2)n1 (stereo not shown) [TCMDC-137024] | -11.33%
36 | CCc1ccccc1OCCCON1C(N)=NC(N)=NC1(C)C [TCMDC-131305] | 3.059%
37 | O=C(NC1CCC(CCN2CCc3ccc(-c4cnccn4)cc3CC2)CC1)c1cccc(-n2cccn2)c1 (stereo not shown) [TCMDC-140329] | 67.17%
38 | Cc1c(F)cc(C(=O)NC2CC2)cc1-c1ccc2c(c1)c(C)nn2S(=O)(=O)c1cccs1 [TCMDC-135260] | 59.41%
39 | O=S(=O)(c1c(Cl)cccc1Cl)N1CCCCC(c2ccc(C(F)(F)F)cc2)=N1 [TCMDC-134537] | 50.16%
40 | OCCC1CCN(Cc2ccc(-c3ccc(-c4nc5ccccc5[nH]4)cc3)cc2)CC1 [TCMDC-133905] | -1.76%
41 | CCCCCCCN1CCC(CCNc2ccnc3ccc(OC)cc23)CC1 [TCMDC-139197] | 97.49%
42 | Cc1ccnc(NC(c2ccc(Cl)c([N+](=O)[O-])c2)c2ccc3cccnc3c2O)c1 (stereo not drawn) [TCMDC-123691] | 121%
43 | O=C(Nc1ccc2c(c1)OCCO2)c1cc(-c2cccnc2)nc2ccc(Cl)cc12 [TCMDC-124362] | -23.33%
44 | CC(CN(C)C)C(=O)Nc1ccc(-c2ccc(-c3nc4ccc(F)cc4[nH]3)cc2)cc1 (stereo not drawn) [TCMDC-136778] | 6.212%
45 | O=C1c2ccccc2CN1CCCN1CCC(Oc2ccc(F)cc2)CC1 [TCMDC-141252] | -41.1%
46 | COc1ccc2nccc(N3CCC(NCCNCc4ccc5c(n4)NC(=O)CO5)C3)c2n1 (stereo not shown) [TCMDC-134548] | 51.99%
47 | CCOC(=O)c1ccc(NC(=O)Nc2cccc(-c3cccc(-c4nc5c(C)cccc5[nH]4)c3)c2)cc1 [TCMDC-133264] | -4.791%
48 | CCNS(=O)(=O)c1ccc(Oc2ccc([N+](=O)[O-])cc2)cc1 [TCMDC-137451] | -0.3916%

Row | SMILES | % Inhibition
49 | COc1ccc(Br)cc1/C=C/C(=O)Nc1ccc2c(c1)CCCN(C)C2 [TCMDC-133717] | 27.94%
50 | CCCNCc1ccc(-c2ccc(CN(CCOC)C(=O)CCC(=O)c3ccc(OC)c(F)c3)cc2)nc1 [TCMDC-141537] | 97.99%
51 | CCN(CC)CCN(Cc1ccc(-c2ccc(C(F)(F)F)cc2)cc1)C(=O)Cn1c(CCc2ccc(F)c(F)c2)cc(=O)c2ccccc21 [TCMDC-141026] | 39.3%
52 | O=C(Nc1cccc(-c2ccc(-c3nc4ccc(F)cc4[nH]3)cc2)c1)Nc1ccc(F)c(F)c1F [TCMDC-133231] | -4.749%
53 | Cc1ccc(Cn2nc(Cl)c(N3CCNCC3)cc2=O)cc1NC(=O)Nc1ccc(-c2ccccc2)cc1 [TCMDC-141698] | 114.4%
54 | CN(C)CCN(C)Cc1ccc(-c2cccc(-c3nc4ccccc4[nH]3)c2)cc1 [TCMDC-132567] | 5.675%
55 | O=C(NC1CCCCCC1)[C@@H]1CCCN1C(=O)c1ccc(O)c(-c2ccc(Cl)c(Cl)c2)c1 [TCMDC-140843] | 28.6%
56 | Oc1ccc(CCNc2nc(NCc3ccc4cc(Cl)ccc4c3)nc(N3CCNCC3)n2)cc1 [TCMDC-133782] | -8.892%
57 | Cc1cc(F)ccc1Oc1nc(Nc2ccc(N3CCOCC3)c(F)c2)nc2c1S(=O)(=O)CCC2 [TCMDC-135096] | 20%
58 | O=C(NC1CCN(Cc2ccc(O)cc2)CC1)c1ccc(Cl)c(Cl)c1 [TCMDC-141735] | 18.11%
59 | CCNC(=O)N1CCc2ccc(Oc3nc(NCc4ccccc4OC)ncc3C)cc2CC1 [TCMDC-133414] | 17.56%
60 | CC(=O)Nc1nc(C(=O)Nc2ccc(-c3ccc(-c4nc5ccc(F)cc5[nH]4)cc3)cc2)cs1 [TCMDC-136779] | 1.328%
61 | Cc1cc(-c2nc3ccc(CN4CCN(C)CC4)cc3[nH]2)nn1Cc1cc(Cl)ccc1OCc1ccccc1 [TCMDC-136883] | 19.79%
62 | COc1ccc2nc(C)cc(Nc3ccc(Oc4ccc(Br)c5ccccc45)c(Cl)c3)c2c1 [TCMDC-124238] | 12.09%
63 | CC(C)(C)c1cc2cc(Nc3ccnc4cc(-c5nccs5)ccc34)ccc2[nH]1 [TCMDC-138349] | 14.13%
64 | CN1CCN(CC2(Nc3nccc(NCc4ccc(Cl)cc4Cl)n3)CCCCC2)CC1 [TCMDC-135114] | 73.23%
65 | CCOc1cc(C(=O)Nc2ccc3nc(N4CCN(C)CC4)cc(C)c3c2)cc(OCC)c1OCC [TCMDC-123589] | -11.34%
66 | Cc1cccc2[nH]c(-c3cccc(-c4ccc(NC(=O)C5CCN(C)CC5)cc4)c3)nc12 [TCMDC-132189] | 100.5%
67 | Cc1cnc(Nc2ccccc2)nc1NCCC(=O)Nc1ccccc1 [TCMDC-134914] | 19.34%
68 | CN1CCC(Oc2ccc(CN3CC[C@H](NC(=O)c4ccc(Cl)c(Cl)c4)C3)c3ccccc23)C1 (stereo partly shown) [TCMDC-140271] | 51.75%
69 | OC(CNC1CCCCC1)c1ccc(Cl)c(Cl)c1 (stereo not shown) [TCMDC-123990] | 75.22%
70 | CN(C)CCCNC(=O)c1ccccc1Sc1ccccc1C#N [TCMDC-137689] | -3.028%
